The source of these data is PubChem BioAssay (NCI).

Several values for one entry are separate records, joined by “and”; a condition that tells them apart may be missing. Equal values may be shown once. This is part of a sample that, as a whole, favours compounds with a hit. Of some 83,000 tested, about 20% had one in any assay.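 Assay: single dose, 48 h. Readout: percent growth (0 = no net growth; negative = cell death). Active: <10.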 Activity calls are given as the source filed them.

The experiment deals with HL-60(TB) leukemia. Kind of experiment: NCI-60 one-dose screen, 48 h (100 = growth as untreated, 0 = no growth, -100 = all killed). To be noted: 10 µM unless noted.
For `Cc1cc(OI)c(C(C)C)cc1-c1cc(C(C)C)c(OI)cc1C`, the growth is 106% (inactive).
The result for `O=C1/C=C/[C@@H](O)[C@@H]2C[C@@H](O)C[C@H]2/C=C/CCCCO1` reads -22.8% (active).
Take `O=[N+]([O-])c1ccc(S(=O)Cc2ccccc2)c([N+](=O)[O-])c1` (configuration not stated): the growth was 56.4% (inactive) and -7.5% (active).
The result for `CN1CCC(c2ccccc2)(c2ccccc2)C(=O)C1` reads 90.8% (inactive).
On to `COC1=C(OC)C(=O)C(CCCCCCCCCC[P+](c2ccccc2)(c2ccccc2)c2ccccc2)=C(C)C1=O`, for which the growth is -55.9% (active).
As for `Cc1ccc(NC(=O)Cn2cc(CN3CCN(c4ccnc5cc(Cl)ccc45)CC3)nn2)cc1`, the growth was 87% (inactive).
As to `CC(NNC(=S)N1CCCCCC1)c1ccc2ccccc2n1` (configuration not stated), the growth was 28.8% (inactive).
As for `COc1ccc(C(=O)c2cc3c(N)c(C(=O)Nc4cccc(Cl)c4C)sc3nc2C)cc1`, the growth is -60.6% (active).
In the case of `C=C1C(=O)O[C@H]2[C@H]1CC/C(COC(=O)/C=C/C(=O)NCc1ccc(Cn3c(=O)sn(-c4ccccc4)c3=O)cc1)=C\CC[C@@]1(C)O[C@@H]21`, the growth is -54.7% (active).
For the compound `N#C/C(=C/c1cc([N+](=O)[O-])ccc1Cl)C(N)=O`, the growth is 91.7% (inactive).
Turning to `CC(=O)OC1CC2C(C)(C)OC3CC(=O)OCC32C2CCC3(C)C(=CCC3c3ccoc3)C12C` (configuration not stated), the growth is 116% (inactive).
In the case of `COc1ccc(-c2cc(C(=O)N=Nc3c(O)[nH]c4ccccc34)no2)cc1` it was 91.8% (inactive).
Turning to `Cc1c(C(=O)NCc2ccccc2)[n+](=O)c2cc(F)ccc2n1[O-]`, the growth is 189% (inactive).
For `COc1cc(Nc2nc(N[C@H]3CCCC[C@@H]3N)nc3cc[nH]c(=O)c23)cc(OC)c1`, the growth is 16.2% (inactive).
For the compound `O=C1c2cccnc2C(=O)c2c1c(C(=O)NCCCN1CCCCC1)c1ccccn21`, the growth was -29% (active).
Turning to `O=C1c2ccccc2-c2c1nc1ccccc1[n+]2[O-]`, the growth was 101% (inactive).
Regarding `C=C1[C@@H](O)C[C@H]2C(C)(C)C[C@H](Cl)C[C@]2(C)[C@H]1C[C@H](O)[C@H]1CC(=O)NC1=O`, the growth is -26% (active).
For the compound `COc1cccc(C2=NN(C(C)=O)C(c3cc(OC)c(OC)c(OC)c3)C2)c1` (configuration not stated), the growth was -17.8% (active).
`CC1CCC2(C(=O)O)CCC3(C)C(=CCC4C5(C)CCC(O)C(C)(C)C5CCC43C)C2C1C` (configuration not stated): the growth was 5.83% (active) and 40.2% (inactive).
With `Cc1ccc(-c2nc(N3CCNCC3)c3oc(-c4ccccc4)nc3n2)cc1`, the growth was -66.6% (active).
With `O=C(CSc1nc2ccc([N+](=O)[O-])cc2[nH]1)Nc1ccc(F)cc1`, the growth is 71.6% (inactive).
The result for `Cc1cc(O)c(C2=NN(c3ccc(S(N)(=O)=O)cc3)C(c3ccc(Cl)cc3)C2)c(C)c1Cl` (configuration not stated) reads 18.4% (inactive).
With `Cc1ccc(-c2cn(C/C=C3\C=CN(S(=O)(=O)c4ccccc4)CC3)nn2)cc1`, the growth is 105% (inactive).
Consider `Cc1ccc2[nH]c(=O)cc(-n3nncc3Cn3c4ccccc4c4ccccc43)c2c1`, for which the growth is 107% (inactive).
Consider `O=C(Cc1ccc(/C=C/C(=O)c2ncc[nH]2)cc1)Nc1ccccc1`, for which the growth was 7.76% (active).
Regarding `COc1ccc(-c2nnc(SCC(=O)c3ccc(Cl)cc3)o2)cc1`, the growth is 108% (inactive).
As to `NS(=O)(=O)c1ccc(CCNC(=O)/C=C/c2ccc(Cl)cc2)cc1`, the growth was 89.1% (inactive).
